Results on 23 compounds are retold here after PubChem BioAssay (NCATS).

Results filed as inconclusive are left out. Active and inactive are the calls of the source. Calls come from the whole dose curve; as a rule, active = well fitted curve in the direction sought with a large enough effect; inconclusive = small, poorly fitted or top-dose-only effect, or another doubt; inactive = no such curve, though single readings can be large; an effect the other way counts as inactive or inconclusive.

Assay [1] in a line: qHTS of pediatric cancer cell lines to identify multiple opportunities for drug repurposing: Primary screen for U-2 OS cells (AID 1347096). Note: nearly all actives have a fitted effect of over 50% in size. Put shortly: (§1)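 Viability after 48 h compound treatment at 37C, 500-1,000 cells/well, read as ATP luminescence with CellTiter-Glo. Primary screens used 11-point (MIPE, 0.78 nM-46 µM) or 8-point (NPC, 0.59 nM-46 µM) final concentrations; follow-up screens used 11-point dilutions.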
(In general: In qHTS, concentration-response curves come from the screen itself.)

The nature of assay [2]: qHTS of pediatric cancer cell lines to identify multiple opportunities for drug repurposing: Primary screen for Saos-2 cells (AID 1347097). Note: nearly all actives have a fitted effect of over 40% in size. The gist of the method: (§2)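 CRCs from 8- or 11-point titrations (lowest final 0.59 nM NPC, 0.78 nM MIPE). Cell viability: CellTiter-Glo after 48 h incubation, 15 min room-temperature development, luminescence imaging.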
Assay [3] in a line: qHTS of pediatric cancer cell lines to identify multiple opportunities for drug repurposing: Primary screen for SK-N-SH cells (AID 1347098).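 Note: DMSO served as neutral control and bortezomib at 2.3 µM as positive control; nearly all actives have a fitted effect of over 65% in size.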 The gist of the method:
(§3)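 Cells (500-1,000/well) rested 5 h, then received compounds for 48 h; metabolically active cells were measured by CellTiter-Glo luminescence. Final concentrations spanned up to 46 µM (MIPE, 11-point) or 0.59 nM-46 µM (NPC, 8-point) in primary screens, 11-point in follow-ups.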

A short description of assay [4]: qHTS of pediatric cancer cell lines to identify multiple opportunities for drug repurposing: Primary screen for LAN-5 cells (AID 1347100). The gist of the method: as §1
Assay [5] is described as follows: qHTS of pediatric cancer cell lines to identify multiple opportunities for drug repurposing: Primary screen for Rh18 cells (AID 1347102). Note: nearly all actives have a fitted effect of over 65% in size. The gist of the method: as §1
The nature of assay [6]: qHTS of pediatric cancer cell lines to identify multiple opportunities for drug repurposing: Primary screen for RD cells (AID 1347104). Note: nearly all actives have a fitted effect of over 55% in size. Put shortly:
as §2

A short description of assay [7]: qHTS of pediatric cancer cell lines to identify multiple opportunities for drug repurposing: Primary screen for MG 63 (6-TG R) cells (AID 1347105). Note: nearly all actives have a fitted effect of over 50% in size. Put shortly: as §2
A short description of assay [8]: qHTS of pediatric cancer cell lines to identify multiple opportunities for drug repurposing: Primary screen for OHS-50 cells (AID 1347103). Note: nearly all actives have a fitted effect of over 40% in size. Note: potency is the fitted concentration of half-maximal effect. The gist of the method:
as §3

Assay [9] in a line: qHTS of pediatric cancer cell lines to identify multiple opportunities for drug repurposing: Primary screen for BT-12 cells (AID 1347101). Note: nearly all actives have a fitted effect of over 25% in size. Note: potency is the fitted concentration of half-maximal effect. Put shortly: as §3
A short description of assay [10]: qHTS of pediatric cancer cell lines to identify multiple opportunities for drug repurposing: Primary screen for NB1643 cells (AID 1347099). Note: nearly all actives have a fitted effect of over 50% in size. The gist of the method: as §2

Turning to `CN1CCC(OC(c2ccccc2)c2ccccc2)CC1`, the Potency result in assay [1], in assay [2], in assay [3], in assay [4], in assay [5] and in [6] was “inactive” throughout. Also, the Potency result in [7] was “inactive”.
With `O=[N+]([O-])c1ccc(/C=N\O)o1`, the Potency result in [1], in [2], in [3], in assay [5], in assay [8] and in [6] was “inactive” throughout.
`O=C(O)C(Cc1cc(I)c(O)c(I)c1)c1ccccc1` (stereo not drawn): the Potency entry in [1], in assay [2], in [4], in [9], in assay [5] and in assay [8] was “inactive” in each case. Besides, the Potency entry in assay [6] and in assay [7] was “inactive” each time.
As for `COc1cc(N)c(Cl)cc1C(=O)NC1CCN(Cc2ccccc2)CC1`, the Potency result in assay [1], in [2], in assay [10], in assay [4], in assay [9] and in assay [5] was “inactive” throughout. For the same compound, the Potency result in assay [6] and in assay [7] was “inactive” throughout.
With `CCN1CCCC(OC(=O)C(c2ccccc2)c2ccccc2)C1` (stereo not drawn), the Potency result in assay [1], in [2], in assay [10], in assay [4], in assay [9] and in assay [5] was “inactive” throughout. Moreover, the Potency result in [8] and in assay [6] was “inactive” each time.
In the case of `C[C@@H](O)[C@H]1C(=O)N2C(C(=O)O)=C(S[C@@H]3CN[C@H](CNS(N)(=O)=O)C3)[C@H](C)[C@H]12`, the Potency result in assay [1], in [2], in assay [10], in [4], in assay [9] and in assay [5] was “inactive” throughout. Besides, the Potency result in [8] and in assay [6] was “inactive” throughout.
For the compound `C=C1c2cccc(O)c2C(O)=C2C(=O)[C@]3(O)C(O)=C(C(N)=O)C(=O)[C@@H](N(C)C)[C@@H]3[C@@H](O)[C@H]12`, the Potency result in assay [1], in [2], in [4], in [5], in assay [8] and in [6] was “inactive” each time. Further, the Potency entry in assay [7] is “inactive”.
For `C[C@@H](O)[C@H]1C(=O)N2C(C(=O)O)=C([C@H]3CCCO3)S[C@H]12`, the Potency entry in assay [1], in [2], in assay [3], in [4], in [9] and in assay [5] was “inactive” each time. The Potency entry in assay [6] and in [7] was “inactive” throughout.
Take `CO[C@]12C[C@@H](COC(=O)c3cncc(Br)c3)CN(C)[C@@H]1Cc1cn(C)c3cccc2c13`: the Potency entry in assay [1], in [2], in assay [10], in assay [4], in assay [9] and in [5] was “inactive” throughout. For the same compound, the Potency entry in assay [8], in assay [6] and in assay [7] was “inactive” in each case.
On to `CCOC(=O)c1c(N)sc2c1CCN(Cc1ccccc1)C2`, for which the Potency entry in [1], in assay [2], in assay [10] and in assay [5] was “inactive” throughout. Also, the Potency in assay [9] and in assay [8] was 17.4 µM (active) each time.
Turning to `CCCCC(CC)COC(=O)/C=C/c1ccc(OC)cc1` (stereo not drawn), the Potency result in assay [1], in [2], in [3], in assay [4], in assay [9] and in assay [5] was “inactive” in each case. Besides, the Potency result in assay [6] and in [7] was “inactive” each time.
As for `CCOCCn1c(N2CCCN(C)CC2)nc2ccccc21`, the Potency result in assay [1], in [2], in assay [10], in assay [4], in assay [9] and in [5] was “inactive” in each case. The Potency entry in assay [8], in assay [6] and in assay [7] was “inactive” in each case.
Turning to `CC(C)(C)NC[C@H](O)COc1cccc2c1CCCC2=O`, the Potency result in assay [1], in [2], in assay [4], in [9], in assay [5] and in assay [8] was “inactive” in each case. The Potency result in [6] and in [7] was “inactive” throughout.
On to `O=C(c1ccc(F)cc1)C1CCN(CCn2c(=S)[nH]c3ccccc3c2=O)CC1`, for which the Potency result in assay [1], in assay [2], in assay [4], in assay [5] and in [7] was “inactive” in each case.
As to `C/C=C/c1ccc(O)c(OC)c1`, the Potency entry in assay [1], in assay [2], in assay [3], in assay [4], in [9] and in assay [5] was “inactive” each time. The Potency result in assay [6] and in [7] was “inactive” throughout.
As to `Cc1ccc(O)c([C@H](CCN(C(C)C)C(C)C)c2ccccc2)c1`, the Potency result in assay [1], in [2], in assay [10], in [4], in [9] and in assay [5] was “inactive” in each case. In assay [7], the Potency entry is “inactive”.
In the case of `CC[N+](C)(CC)CCOC(=O)C(O)(c1ccccc1)C1CCCCC1` (stereo not drawn), the Potency result in assay [1], in [2], in assay [3], in assay [4], in [9] and in [5] was “inactive” throughout. The Potency entry in assay [6] and in assay [7] was “inactive” each time.
Take `O=C(O)CCc1nc2ccccc2[nH]1`: the Potency result in [1], in assay [2], in assay [10], in assay [4], in assay [9] and in assay [5] was “inactive” in each case. In [6], the Potency entry was “inactive”.
`CN(C)C(=O)Nc1ccc(Cl)c(Cl)c1`: the Potency entry in [1], in [2], in assay [10], in assay [4], in assay [9] and in assay [5] was “inactive” throughout. The Potency result in [8] and in assay [6] was “inactive” throughout.
As to `C=C[C@H]1CN2CC[C@H]1C[C@H]2[C@H](O)c1ccnc2ccc(OC)cc12`, the Potency result in assay [1], in assay [2], in assay [10], in assay [4], in assay [9] and in assay [5] was “inactive” each time. In addition, the Potency result in assay [6] and in assay [7] was “inactive” each time.
Consider `C#C[C@]1(O)CC[C@H]2[C@@H]3[C@H](C)CC4=C(CCC(=O)C4)[C@H]3CC[C@@]21C`, for which the Potency entry in [1], in assay [2], in assay [3], in assay [4], in assay [5] and in [6] was “inactive” throughout. Also, the Potency entry in assay [7] is “inactive”.
On to `CC(=O)Nc1ccc(S(=O)(=O)Nc2ccc([N+](=O)[O-])cc2)cc1`, for which the Potency entry in assay [1], in assay [2], in [10], in [9], in [5] and in [8] was “inactive” in each case. Also, in assay [6], the Potency result is “inactive”.
Regarding `CCCCOC(=O)CC(CC(=O)OCCCC)(OC(C)=O)C(=O)OCCCC`, the Potency result in [1], in assay [2], in assay [3], in assay [4], in assay [9] and in assay [5] was “inactive” each time. Moreover, the Potency entry in assay [6] and in assay [7] was “inactive” each time.
